Laboratory results from PubChem BioAssay (NCATS).
Records with an inconclusive call do not appear. A number with no mark means an inactive call. Calls of active or inactive are those of the source. Calls follow the shape of the dose curve; as a rule, active = well fitted curve in the direction sought with a large enough effect; inconclusive = small, poorly fitted or top-dose-only effect, or another doubt; inactive = no such curve, though single readings can be large; an effect the other way counts as inactive or inconclusive.

Tests used:
[1] = qHTS of pediatric cancer cell lines to identify multiple opportunities for drug repurposing: Primary screen for U-2 OS cells (AID 1347096); also: nearly all actives have a fitted effect of over 50% in size
How it was run: (§1)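 Viability after 48 h compound treatment at 37C, 500-1,000 cells/well, read as ATP luminescence with CellTiter-Glo. Primary screens used 11-point (MIPE, 0.78 nM-46 µM) or 8-point (NPC, 0.59 nM-46 µM) final concentrations; follow-up screens used 11-point dilutions.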

[2] = qHTS of pediatric cancer cell lines to identify multiple opportunities for drug repurposing: Primary screen for Saos-2 cells (AID 1347097); also: nearly all actives have a fitted effect of over 40% in size
How it was run: (§2)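 Primary screen of approved and investigational compounds on cells in growth media at 37 degrees C, 5% CO2. MIPE set at 11-point and NPC set at 8-point dilutions; viability scored by ATP-based luminescence at 48 hours.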

[3] = qHTS of pediatric cancer cell lines to identify multiple opportunities for drug repurposing: Primary screen for SK-N-SH cells (AID 1347098); also: nearly all actives have a fitted effect of over 65% in size
How it was run: (§3)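 Cells (500-1,000/well) rested 5 h, then received compounds for 48 h; metabolically active cells were measured by CellTiter-Glo luminescence. Final concentrations spanned up to 46 µM (MIPE, 11-point) or 0.59 nM-46 µM (NPC, 8-point) in primary screens, 11-point in follow-ups.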

[4] = qHTS of pediatric cancer cell lines to identify multiple opportunities for drug repurposing: Primary screen for NB1643 cells (AID 1347099); also: nearly all actives have a fitted effect of over 50% in size
How it was run: as §2

[5] = qHTS of pediatric cancer cell lines to identify multiple opportunities for drug repurposing: Primary screen for LAN-5 cells (AID 1347100)
How it was run: as §1

[6] = qHTS of pediatric cancer cell lines to identify multiple opportunities for drug repurposing: Primary screen for BT-12 cells (AID 1347101); also: nearly all actives have a fitted effect of over 25% in size
How it was run: as §3

[7] = qHTS of pediatric cancer cell lines to identify multiple opportunities for drug repurposing: Primary screen for Rh18 cells (AID 1347102); also: nearly all actives have a fitted effect of over 65% in size
How it was run: as §1

[8] = qHTS of pediatric cancer cell lines to identify multiple opportunities for drug repurposing: Primary screen for OHS-50 cells (AID 1347103); also: nearly all actives have a fitted effect of over 40% in size
How it was run: as §3

[9] = qHTS of pediatric cancer cell lines to identify multiple opportunities for drug repurposing: Primary screen for RD cells (AID 1347104); also: nearly all actives have a fitted effect of over 55% in size
How it was run: as §2

[10] = qHTS of pediatric cancer cell lines to identify multiple opportunities for drug repurposing: Primary screen for MG 63 (6-TG R) cells (AID 1347105); also: nearly all actives have a fitted effect of over 50% in size
How it was run: as §2

[11] = qHTS of pediatric cancer cell lines to identify multiple opportunities for drug repurposing: Primary screen for control Hh wild type fibroblast cells (AID 1347106); also: nearly all actives have a fitted effect of over 55% in size
How it was run: as §1

[12] = qHTS of pediatric cancer cell lines to identify multiple opportunities for drug repurposing: Primary screen for Rh30 cells (AID 1347107); also: nearly all actives have a fitted effect of over 75% in size
How it was run: as §1

[13] = qHTS of pediatric cancer cell lines to identify multiple opportunities for drug repurposing: Primary screen for Rh41 cells (AID 1347108); also: nearly all actives have a fitted effect of over 70% in size
How it was run: as §2

[14] = qHTS of pediatric cancer cell lines to identify multiple opportunities for drug repurposing: Confirmatory screen for NB1643 cells (AID 1347109); also: nearly all actives have a fitted effect of over 45% in size
How it was run: as §1

[15] = qHTS of pediatric cancer cell lines to identify multiple opportunities for drug repurposing: Confirmatory screen for A673 cells (AID 1347110); also: nearly all actives have a fitted effect of over 65% in size
How it was run: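 Forty-eight-hour viability assay. Follow-up compounds ran at 11-point dilutions; positive control bortezomib at 2.3 uM final, neutral control DMSO.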

[16] = qHTS of pediatric cancer cell lines to identify multiple opportunities for drug repurposing: Confirmatory screen for SK-N-MC cells (AID 1347111);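 also: cells exposed to compound for 48 h before the readout; nearly all actives have a fitted effect of over 70% in size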
How it was run: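 SK-N-MC cells at 500-1,000 cells/well in growth media were pre-incubated 5 h, then exposed to compounds at 11-point dilutions for 48 h at 37 degrees C, 5% CO2. Viability was read as CellTiter-Glo luminescence.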

[17] = qHTS of pediatric cancer cell lines to identify multiple opportunities for drug repurposing: Confirmatory screen for DAOY cells (AID 1347114); also: nearly all actives have a fitted effect of over 65% in size
How it was run: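 Viability measured as metabolically active cells via CellTiter-Glo luminescence following 48 hours of compound exposure, 11-point dilutions in confirmatory testing. 500-1,000 cells/well plated 5 hours before dosing; controls were DMSO and 2.3 µM bortezomib.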

[18] = qHTS of pediatric cancer cell lines to identify multiple opportunities for drug repurposing: Confirmatory screen for LAN-5 cells (AID 1347113); also: nearly all actives have a fitted effect of over 65% in size
How it was run: as §1

[19] = qHTS of pediatric cancer cell lines to identify multiple opportunities for drug repurposing: Confirmatory screen for NB-EBc1 cells (AID 1347115); also: nearly all actives have a fitted effect of over 45% in size
How it was run: as §1

[20] = qHTS of pediatric cancer cell lines to identify multiple opportunities for drug repurposing: Confirmatory screen for BT-12 cells (AID 1347112); also: nearly all actives have a fitted effect of over 55% in size
How it was run: as §1
Potency is read from the fitted curve at half-maximal effect.

COc1cc2c(NC3CCN(C(C)C)CC3)nc(C3CCCCC3)nc2cc1OCCCN1CCCC1
Potency [1]: inactive | Potency [2]: 18.7 µM (active) | Potency [3]: 10.8 µM (active) | Potency [4]: 20.9 µM (active) | Potency [5]: 20.9 µM (active) | Potency [6]: 27.3 µM (active) | Potency [7]: 23.5 µM (active) | Potency [8]: 19.3 µM (active) | Potency [9]: 11.8 µM (active) | Potency [10]: 23.5 µM (active) | Potency [11]: 20.9 µM (active) | Potency [12]: 18.7 µM (active) | Potency [13]: 11.8 µM (active) | Potency [14]: 23.3 µM (active) | Potency [15]: 18.5 µM (active) | Potency [16]: 4.14 µM (active) | Potency [17]: 9.27 µM (active)

CN1CCN(c2cc(C(=O)Nc3ccc4c(c3)-c3c(c(C(N)=O)nn3-c3ccc(F)cc3)CC4)c(Cl)cn2)CC1
Potency [1]: 23.5 µM (active) | Potency [2]: 16.6 µM (active) | Potency [3]: 7.64 µM (active) | Potency [4]: 1.18 µM (active) | Potency [5]: 16.6 µM (active) | Potency [6]: 30.6 µM (active) | Potency [7]: 20.9 µM (active) | Potency [8]: 24.3 µM (active) | Potency [9]: 16.6 µM (active) | Potency [10]: 23.5 µM (active) | Potency [11]: 20.9 µM (active) | Potency [12]: 16.6 µM (active) | Potency [13]: 20.9 µM (active) | Potency [14]: 23.3 µM (active) | Potency [15]: 14.7 µM (active) | Potency [16]: 20.8 µM (active) | Potency [18]: 16.5 µM (active) | Potency [17]: 23.3 µM (active)

C1=CCOCc2cc(ccc2OCCN2CCCC2)Nc2nccc(n2)-c2cccc(c2)OCC1
Potency [1]: inactive | Potency [2]: 5.26 µM (active) | Potency [3]: 7.64 µM (active) | Potency [4]: 7.43 µM (active) | Potency [5]: 2.64 µM (active) | Potency [6]: 7.69 µM (active) | Potency [7]: 7.43 µM (active) | Potency [8]: 2.17 µM (active) | Potency [9]: 11.8 µM (active) | Potency [10]: 11.8 µM (active) | Potency [12]: 14.8 µM (active) | Potency [13]: 5.9 µM (active)

Nc1ccccc1NC(=O)c1ccc(CNC(=O)OCc2cccnc2)cc1
Potency [1]: 1.87 µM (active) | Potency [2]: 2.35 µM (active) | Potency [3]: 17.1 µM (active) | Potency [4]: 1.87 µM (active) | Potency [5]: 0.833 µM (active) | Potency [6]: 7.69 µM (active) | Potency [7]: 2.96 µM (active) | Potency [8]: 0.863 µM (active) | Potency [9]: 5.26 µM (active) | Potency [10]: 4.69 µM (active) | Potency [11]: 20.9 µM (active) | Potency [12]: 18.7 µM (active) | Potency [13]: 3.72 µM (active) | Potency [14]: 2.14 µM (active) | Potency [15]: 13.5 µM (active) | Potency [16]: 0.302 µM (active) | Potency [18]: 2.69 µM (active) | Potency [17]: 1.91 µM (active) | Potency [19]: 30.2 µM (active)

CN(C)c1nc(Cc2ccc(NC(=O)c3ccc4ccccc4c3)cc2)nc(Cl)c1CC(=O)O
Potency [1]: inactive | Potency [2]: inactive | Potency [3]: inactive | Potency [4]: inactive | Potency [5]: inactive | Potency [6]: inactive | Potency [7]: inactive | Potency [8]: inactive | Potency [9]: inactive | Potency [10]: inactive | Potency [11]: inactive | Potency [12]: inactive | Potency [13]: inactive

Cc1ccc(NC(=O)C2(c3ccc4c(c3)OC(F)(F)O4)CC2)nc1-c1cccc(C(=O)O)c1
Potency [1]: 0.59 µM (active) | Potency [2]: 0.148 µM (active) | Potency [3]: 0.136 µM (active) | Potency [4]: 0.0332 µM (active) | Potency [5]: 0.0833 µM (active) | Potency [6]: 0.122 µM (active) | Potency [7]: 0.833 µM (active) | Potency [8]: 0.0544 µM (active) | Potency [9]: 0.0743 µM (active) | Potency [10]: 0.148 µM (active) | Potency [11]: 11.8 µM (active) | Potency [12]: inactive | Potency [13]: 0.296 µM (active) | Potency [14]: inactive | Potency [15]: inactive | Potency [16]: inactive | Potency [20]: 10.4 µM (active) | Potency [19]: inactive

Cc1cc(Nc2cc(N3CCN(C)CC3)nc(C=Cc3ccccc3)n2)n[nH]1
Potency [1]: 34 µM (active) | Potency [2]: 3.03 µM (active) | Potency [3]: 3.5 µM (active) | Potency [4]: 34 µM (active) | Potency [5]: 0.679 µM (active) | Potency [6]: 7.89 µM (active) | Potency [7]: 3.82 µM (active) | Potency [8]: 2.22 µM (active) | Potency [9]: 21.5 µM (active) | Potency [10]: 21.5 µM (active) | Potency [11]: 38.2 µM (active) | Potency [12]: 34 µM (active) | Potency [13]: 10.8 µM (active)

C=C1C(=CC=C2CCC[C@]3(C)[C@@H]([C@H](C)C=C[C@H](C)C(C)C)CC[C@@H]23)C[C@@H](O)C[C@@H]1O
Potency [1]: 3.72 µM (active) | Potency [2]: 2.96 µM (active) | Potency [3]: 1.92 µM (active) | Potency [4]: 0.935 µM (active) | Potency [5]: 0.469 µM (active) | Potency [6]: 2.17 µM (active) | Potency [7]: 0.743 µM (active) | Potency [8]: 0.685 µM (active) | Potency [9]: 1.66 µM (active) | Potency [10]: 5.9 µM (active) | Potency [11]: inactive | Potency [12]: 3.72 µM (active) | Potency [13]: 0.935 µM (active) | Potency [17]: 20.8 µM (active) | Potency [19]: 4.14 µM (active)

COc1c(N2C[C@@H]3CCCN[C@H]3C2)c(F)cc2c(=O)c(C(=O)O)cn(C3CC3)c12
Potency [1]: inactive | Potency [2]: inactive | Potency [3]: inactive | Potency [4]: inactive | Potency [5]: inactive | Potency [6]: inactive | Potency [7]: inactive | Potency [8]: inactive | Potency [9]: inactive | Potency [10]: inactive | Potency [11]: inactive | Potency [12]: inactive | Potency [13]: inactive

CN(C)CC=CC(=O)Nc1cc2c(Nc3ccc(F)c(Cl)c3)ncnc2cc1O[C@H]1CCOC1
Potency [1]: 18.7 µM (active) | Potency [2]: 10.5 µM (active) | Potency [3]: 24.1 µM (active) | Potency [4]: 0.296 µM (active) | Potency [5]: 7.43 µM (active) | Potency [6]: 21.7 µM (active) | Potency [7]: 14.8 µM (active) | Potency [8]: 3.06 µM (active) | Potency [9]: 5.9 µM (active) | Potency [10]: 14.8 µM (active) | Potency [12]: 14.8 µM (active) | Potency [13]: 7.43 µM (active)
